Measured values reported in ChEMBL document CHEMBL1201862, “PubChem BioAssay data set” (2004).
In all, about 53,000 […] went through this assay and about 4,900 (9.2%) were called active. Cut-off read from the data, not from the text of the source: active = GI50 up to about 1.1 µM and inactive = higher. Only a selection was taken, and actives are over-represented in it overall. Results with a measured potency or affinity are listed apart.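 Five compound concentrations were applied to cells in 96-well plates for 48 hours; endpoints were derived by simple linear interpolation of the resulting dose-response curve. GI50 marks 50% less growth.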

system: NCI-H522; assay: NCI tumour cell line growth inhibition, 48 h

Row | Substance | GI50 [nM]
1 | CISPLATIN, CHEMBL11359 | 2030
2 | cis-Bis[[(trimethylsilyl)methyl]amino]tetrachloroplatinum(IV), CHEMBL2146191 | 8220
3 | [Bis(aminomethyl)tetramethylenesilane]tetrachloropaltinum(IV), CHEMBL2146189 | 2180
4 | [Bis(aminomethyl)dimethylsilane]dichloroplatinum (II), CHEMBL2146201 | 4940
5 | [Bis(aminomethyl)diethylsilane]tetrachloroplatinum(IV), CHEMBL2146203 | 2650
6 | [Bis(aminomethyl)pentamethylenesilane]tetrachloropaltinum(IV), CHEMBL2146204 | 776
7 | [Bis(aminomethyl)tetramethylenesilane]dichloropaltinum(II), CHEMBL2146205 | 7620
8 | mu-(1,7-nanodiamine-N,N')bis-(cis-aminedichloroplatimum (II)), CHEMBL2146215 | 7940
9 | [Bis(aminomethyl)pentamethylenesilane]dichloropaltinum(II), CHEMBL2146202 | 1520
10 | [Bis(aminomethyl)dimethylsilane]tetrachloroplatinum(IV), CHEMBL2146190 | 1830
